# Laboratory results taken from paper PMC7862700, “An all-to-all approach to the identification of sequence-specific readers for epigenetic DNA modifications on cytosine”.
# Assays:
# Experiment in all cases: DAPPL (digital affinity profiling via proximity ligation, sequencing); 10 mM Tris-HCl pH 7.5, 50 mM NaCl, 1 mM DTT, 4% glycerol, room temperature, 30 min; GST-TFs on glutathione beads, 16-mer random dsDNA library, 0.1% formaldehyde crosslink after washing; high values mean tight binding
# Settings in all cases: protein: recombinant; tags: N-terminal GST; dsDNA, one strand shown
# ETV2 = target: T1, ETV2 (Homo sapiens, UniProt O00321 1-342)
# T1 sequence: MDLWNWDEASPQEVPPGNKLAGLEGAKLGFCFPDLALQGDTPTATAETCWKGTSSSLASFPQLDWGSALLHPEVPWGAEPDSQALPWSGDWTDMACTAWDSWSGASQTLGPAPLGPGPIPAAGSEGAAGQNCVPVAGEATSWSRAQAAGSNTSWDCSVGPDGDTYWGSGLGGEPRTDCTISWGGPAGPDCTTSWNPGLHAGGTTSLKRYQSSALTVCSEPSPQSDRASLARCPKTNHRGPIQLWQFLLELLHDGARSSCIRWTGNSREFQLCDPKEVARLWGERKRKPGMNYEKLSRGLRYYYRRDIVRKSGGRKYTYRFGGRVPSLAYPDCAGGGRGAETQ
# In short: (§1)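 Yeast served to express human transcription factors as GST fusions, which were then captured on glutathione beads and labelled with DNA barcodes. Pooled with a tag-only sample, they were incubated with 200 nmole of a 16-mer random double-stranded DNA library for 30 min at room temperature in Tris/NaCl/DTT/glycerol buffer, washed, crosslinked with 0.1% formaldehyde, ligated by proximity, amplified by PCR and sequenced. Dividing each hexamer's read frequency for a factor by its frequency for the tag-only sample gives the binding signal.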
# ELF3 = target: T2, ELF3 (Homo sapiens, UniProt P78545 1-371)
# T2 sequence: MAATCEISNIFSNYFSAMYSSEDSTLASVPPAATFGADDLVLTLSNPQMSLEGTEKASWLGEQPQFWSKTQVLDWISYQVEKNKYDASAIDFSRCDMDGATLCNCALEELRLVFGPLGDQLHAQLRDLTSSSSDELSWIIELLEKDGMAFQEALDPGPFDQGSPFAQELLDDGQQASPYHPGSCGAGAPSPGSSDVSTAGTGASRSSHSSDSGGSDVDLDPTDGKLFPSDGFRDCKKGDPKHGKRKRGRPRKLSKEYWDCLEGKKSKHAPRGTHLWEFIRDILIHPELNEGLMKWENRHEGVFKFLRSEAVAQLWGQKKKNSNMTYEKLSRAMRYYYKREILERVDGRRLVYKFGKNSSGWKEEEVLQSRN
# In short: as §1
# ETV1 = ETV1 (Homo sapiens, UniProt P50549 1-477)
# Chain of ETV1 (P50549 whole entry): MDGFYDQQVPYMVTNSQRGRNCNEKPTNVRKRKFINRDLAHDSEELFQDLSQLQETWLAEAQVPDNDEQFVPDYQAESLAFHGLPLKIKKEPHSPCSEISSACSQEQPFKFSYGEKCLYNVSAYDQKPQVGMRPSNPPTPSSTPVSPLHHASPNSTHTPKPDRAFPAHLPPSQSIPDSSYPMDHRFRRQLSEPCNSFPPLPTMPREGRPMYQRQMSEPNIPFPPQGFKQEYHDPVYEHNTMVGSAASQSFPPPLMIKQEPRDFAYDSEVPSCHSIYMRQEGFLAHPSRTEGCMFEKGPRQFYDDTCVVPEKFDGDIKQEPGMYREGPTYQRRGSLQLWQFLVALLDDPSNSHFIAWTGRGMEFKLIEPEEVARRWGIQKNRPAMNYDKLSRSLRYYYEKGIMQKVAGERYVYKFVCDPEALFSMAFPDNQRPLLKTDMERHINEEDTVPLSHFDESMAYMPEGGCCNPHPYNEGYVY
# In short: as §1
# ERF = target: T3, ERF (Homo sapiens, UniProt P50548 1-548)
# T3 sequence: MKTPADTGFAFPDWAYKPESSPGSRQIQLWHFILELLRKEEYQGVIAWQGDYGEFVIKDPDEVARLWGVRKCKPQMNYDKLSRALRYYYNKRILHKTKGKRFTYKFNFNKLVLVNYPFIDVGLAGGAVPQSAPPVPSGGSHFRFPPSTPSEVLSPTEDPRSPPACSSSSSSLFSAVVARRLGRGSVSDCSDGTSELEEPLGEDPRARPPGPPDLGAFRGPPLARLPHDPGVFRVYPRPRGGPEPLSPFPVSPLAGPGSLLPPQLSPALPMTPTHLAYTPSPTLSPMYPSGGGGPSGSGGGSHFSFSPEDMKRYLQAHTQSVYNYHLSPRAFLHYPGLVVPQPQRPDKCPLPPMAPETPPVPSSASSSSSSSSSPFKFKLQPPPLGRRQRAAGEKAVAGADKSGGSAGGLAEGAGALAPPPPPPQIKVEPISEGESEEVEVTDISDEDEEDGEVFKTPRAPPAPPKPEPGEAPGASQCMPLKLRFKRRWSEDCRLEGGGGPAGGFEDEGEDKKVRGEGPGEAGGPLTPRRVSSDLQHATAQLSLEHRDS
# In short: as §1
# ETV3L = target: T4, ETV3L (Homo sapiens, UniProt Q6ZN32 1-361)
# T4 sequence: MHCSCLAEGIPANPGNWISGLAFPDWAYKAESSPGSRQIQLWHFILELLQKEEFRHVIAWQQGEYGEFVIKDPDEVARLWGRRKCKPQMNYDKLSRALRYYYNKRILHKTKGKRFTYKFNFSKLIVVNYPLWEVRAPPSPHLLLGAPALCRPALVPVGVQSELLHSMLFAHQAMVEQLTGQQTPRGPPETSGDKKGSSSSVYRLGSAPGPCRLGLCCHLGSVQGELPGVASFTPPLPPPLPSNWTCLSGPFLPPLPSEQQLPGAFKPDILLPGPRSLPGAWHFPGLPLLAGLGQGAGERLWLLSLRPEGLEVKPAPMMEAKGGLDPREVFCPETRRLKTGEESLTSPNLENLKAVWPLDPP
# In short: as §1
# ETS2 = target: T5, ETS2 (Homo sapiens, UniProt P15036 1-469)
# T5 sequence: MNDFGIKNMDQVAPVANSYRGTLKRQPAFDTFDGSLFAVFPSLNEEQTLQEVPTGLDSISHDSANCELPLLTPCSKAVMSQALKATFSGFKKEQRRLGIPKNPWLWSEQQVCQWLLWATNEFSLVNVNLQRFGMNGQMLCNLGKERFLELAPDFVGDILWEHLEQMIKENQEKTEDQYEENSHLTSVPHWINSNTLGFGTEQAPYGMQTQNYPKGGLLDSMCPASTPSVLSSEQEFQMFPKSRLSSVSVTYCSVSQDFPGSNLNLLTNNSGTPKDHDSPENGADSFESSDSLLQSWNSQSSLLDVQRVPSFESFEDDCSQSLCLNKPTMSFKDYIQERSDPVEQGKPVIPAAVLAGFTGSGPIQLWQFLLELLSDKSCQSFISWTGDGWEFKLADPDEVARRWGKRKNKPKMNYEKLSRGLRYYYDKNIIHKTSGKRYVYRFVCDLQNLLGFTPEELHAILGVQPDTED
# In short: as §1
# SPDEF = target: T6, SPDEF (Homo sapiens, UniProt O95238 1-335)
# T6 sequence: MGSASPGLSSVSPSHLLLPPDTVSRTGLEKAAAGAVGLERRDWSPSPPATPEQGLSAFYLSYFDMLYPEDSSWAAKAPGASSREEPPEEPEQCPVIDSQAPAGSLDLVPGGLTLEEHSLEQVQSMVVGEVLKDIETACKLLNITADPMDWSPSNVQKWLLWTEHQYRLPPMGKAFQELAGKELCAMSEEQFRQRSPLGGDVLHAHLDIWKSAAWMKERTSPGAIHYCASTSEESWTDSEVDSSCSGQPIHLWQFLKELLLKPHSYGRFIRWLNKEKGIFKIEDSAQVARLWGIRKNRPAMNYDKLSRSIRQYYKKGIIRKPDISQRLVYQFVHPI
# In short: as §1
# ETV7 = target: T7, ETV7 (Homo sapiens, UniProt Q9Y603 1-341)
# T7 sequence: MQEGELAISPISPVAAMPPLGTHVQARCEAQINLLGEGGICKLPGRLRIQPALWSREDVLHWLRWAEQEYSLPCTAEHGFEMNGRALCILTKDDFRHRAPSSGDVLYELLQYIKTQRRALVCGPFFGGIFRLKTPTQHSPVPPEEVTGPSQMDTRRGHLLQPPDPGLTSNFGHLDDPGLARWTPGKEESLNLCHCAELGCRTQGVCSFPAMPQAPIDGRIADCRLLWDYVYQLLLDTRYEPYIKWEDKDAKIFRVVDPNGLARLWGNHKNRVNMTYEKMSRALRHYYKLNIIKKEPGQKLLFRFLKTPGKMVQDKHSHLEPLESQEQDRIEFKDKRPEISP
# In short: as §1
# ETV3 = target: T8, ETV3 (Homo sapiens, UniProt P41162-2 1-143)
# T8 sequence: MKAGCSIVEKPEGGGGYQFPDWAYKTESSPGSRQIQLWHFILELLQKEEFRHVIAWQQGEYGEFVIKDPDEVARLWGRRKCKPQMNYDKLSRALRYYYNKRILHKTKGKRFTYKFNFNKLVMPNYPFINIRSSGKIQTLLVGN
# In short: as §1
# ETV6 = ETV6 (Homo sapiens, UniProt P41212 1-452)
# Chain of ETV6 (P41212 whole entry): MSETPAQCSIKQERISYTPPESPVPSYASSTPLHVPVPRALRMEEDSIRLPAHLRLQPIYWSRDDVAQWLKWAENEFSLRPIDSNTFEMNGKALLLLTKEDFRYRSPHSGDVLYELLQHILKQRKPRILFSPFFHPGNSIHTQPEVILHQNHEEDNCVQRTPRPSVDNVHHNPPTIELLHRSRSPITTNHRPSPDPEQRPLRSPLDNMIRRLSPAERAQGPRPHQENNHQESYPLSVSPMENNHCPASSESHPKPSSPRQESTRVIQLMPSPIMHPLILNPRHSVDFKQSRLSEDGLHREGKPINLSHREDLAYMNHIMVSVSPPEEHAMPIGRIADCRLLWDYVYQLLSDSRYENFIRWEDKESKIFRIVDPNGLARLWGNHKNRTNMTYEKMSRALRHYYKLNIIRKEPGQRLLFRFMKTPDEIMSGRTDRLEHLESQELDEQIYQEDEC
# In short: as §1
sequence,measurement,setting,value
GTTGAC,binding signal,ETV2,"1.07 fold enrichment (6-mer frequency, TF over GST control)"
same,binding signal,ELF3,"1.09 fold enrichment (6-mer frequency, TF over GST control)"
same,binding signal,ETV1,"1.06 fold enrichment (6-mer frequency, TF over GST control)"
same,binding signal,ERF,"1.43 fold enrichment (6-mer frequency, TF over GST control)"
same,binding signal,ETV3L,"1.19 fold enrichment (6-mer frequency, TF over GST control)"
same,binding signal,ETS2,"1.17 fold enrichment (6-mer frequency, TF over GST control)"
same,binding signal,SPDEF,"1.07 fold enrichment (6-mer frequency, TF over GST control)"
same,binding signal,ETV7,"1.19 fold enrichment (6-mer frequency, TF over GST control)"
same,binding signal,ETV3,"1.04 fold enrichment (6-mer frequency, TF over GST control)"
same,binding signal,ETV6,"1.21 fold enrichment (6-mer frequency, TF over GST control)"
